# Bioassay records: PubChem BioAssay, several laboratories
# GDH-TPI counter: counter-screen for M. tuberculosis FBA inhibitors: GDH-TPI coupled enzymes; inhibition, % at 4.8 µM; GDH-TPI coupled enzyme counterscreen, NADH absorbance; AID 588335; 1.2% of 360,000 active; in the data active means inhibition above about 30%;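 further: 0% = DMSO wells and 100% = wells lacking the enzyme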
# BoNT A protease: blocks Botulinum neurotoxin A light chain protease | AID 588499 | inhibition, % at 10 µM | 0.17% of 360,000 active | multiplex microsphere protease substrate cleavage, flow cytometry; further: plate controls were buffer without enzyme for full effect and enzyme alone for no effect
# Anthrax LF prot: blocks Bacillus anthracis lethal factor protease | 0.12% of 360,000 active | P15917 | multiplex microsphere protease cleavage assay, LF | inhibition, % at 10 µM; further: plate controls were buffer without enzyme for full effect and enzyme alone for no effect
# Target sequence (P15917 whole entry, looked up): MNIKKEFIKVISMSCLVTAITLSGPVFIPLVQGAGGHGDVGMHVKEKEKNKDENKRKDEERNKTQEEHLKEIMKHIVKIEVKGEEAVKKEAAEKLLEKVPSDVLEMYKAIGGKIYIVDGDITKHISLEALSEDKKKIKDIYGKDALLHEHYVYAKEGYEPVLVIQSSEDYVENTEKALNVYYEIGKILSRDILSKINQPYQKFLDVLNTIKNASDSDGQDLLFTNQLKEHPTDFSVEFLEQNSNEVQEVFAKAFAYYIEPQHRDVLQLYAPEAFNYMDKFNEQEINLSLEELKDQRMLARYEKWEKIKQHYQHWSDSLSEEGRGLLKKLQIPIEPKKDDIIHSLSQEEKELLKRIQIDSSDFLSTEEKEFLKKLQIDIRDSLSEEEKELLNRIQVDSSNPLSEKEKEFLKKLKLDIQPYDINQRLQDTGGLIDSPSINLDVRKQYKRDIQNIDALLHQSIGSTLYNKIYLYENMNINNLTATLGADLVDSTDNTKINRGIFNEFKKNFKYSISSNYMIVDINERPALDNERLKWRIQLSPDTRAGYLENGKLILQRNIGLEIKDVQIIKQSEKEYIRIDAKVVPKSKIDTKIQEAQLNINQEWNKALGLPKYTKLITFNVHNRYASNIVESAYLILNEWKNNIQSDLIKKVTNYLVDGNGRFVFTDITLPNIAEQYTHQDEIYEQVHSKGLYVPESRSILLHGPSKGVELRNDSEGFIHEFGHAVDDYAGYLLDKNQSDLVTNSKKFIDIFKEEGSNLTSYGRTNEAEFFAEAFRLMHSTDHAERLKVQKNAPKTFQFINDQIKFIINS
# BoNT-F LC inh: BoNT F light chain protease inhibition | 0.22% of 360,000 active | inhibition, % at 10 µM | Multiplex microsphere protease cleavage assay, flow cytometry; in the data active means inhibition above about 35%, passing the limit was not always enough; inconclusive means no clear call, values can overlap the other calls; further: plate controls were buffer without enzyme for full effect and enzyme alone for no effect
# FBA Mtb inh: Mtb fructose-bisphosphate aldolase inhibition | purified M. tuberculosis FBA, fluorescence read-out | inhibition, % at 1 µM | AID 588726 | P9WQA3 | 2.3% of 360,000 active; in the data active means inhibition above about 27%;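 further: 0% = vehicle and 100% = reference inhibitor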
# Bead autofluor: flagged as autofluorescent in microsphere protease counterscreen; compound autofluorescence counterscreen, microsphere flow cytometry; active compounds read high; fluorescence intensity (test concentration not listed); 3.1% of 360,000 active; AID 624483; in the data active means fluorescence intensity above about 16000; inconclusive means no clear call, values can overlap the other calls
# An asterisk follows results filed as active; ? = inconclusive; . = no result shown; + = active, no number. Rows were chosen to be rich in hits. Some 6.6% of all compounds tested hit in one or more screens of this group. Unless noted, no stated cut-off is given here; in the data, active means inhibition above about 30%; inconclusive means no clear call, values can overlap the other calls; inactive means below that.
SMILES,GDH-TPI counter,BoNT A protease,Anthrax LF prot,BoNT-F LC inh,FBA Mtb inh,Bead autofluor
COC(=O)N1CC(c2ccccc2)CC1=O (stereo unspecified),-3,1,0,3,-2,19692*
CC(O)c1cccc(N=Cc2ccc3ccccc3c2O)c1 (stereo unspecified),-6,6,42*,?,4,3851
CCn1c(CCNC(=O)c2ccc(OC)cc2)nnc1SCC(=O)Nc1ccccc1F,7,0,-3,-6,2,3233
Cc1oc2nc(SCC(=O)NCCCO)nc(N)c2c1C,-4,-1,-2,0,-2,22217*
COc1cc(-c2nc3cnccc3n2C)cc(OC)c1OC,-2,-2,-2,?,8,4496
CN(C)c1ccc(/C=C/C(=O)c2ccc3c(c2)OCCO3)cc1[N+](=O)[O-],15,0,-5,-7,-11,1936
COc1ccc(NC(=O)COC(=O)CN2C(=O)c3ccccc3C2=O)cc1,12,.,.,.,-1,.
COc1c2c(cc3ccc(=O)oc13)CCO2,17,0,15,11,21,3659
COc1cccc(-c2cc(C(=O)Nc3nc4ccccc4s3)c3ccccc3n2)c1,33*,-3,-10,-23,4,12537
Cn1c(SCC(=O)Nc2nccs2)nnc1-c1ccc(S(=O)(=O)N2CCCC2)cc1,-5,4,0,6,2,19176*
CCc1cc(=O)oc2cc3occ(-c4ccc(OC)c(F)c4)c3cc12,2,0,-1,1,4,2308
CC(=O)c1ccc(N2CCN(S(=O)(=O)c3cn(C)cn3)CC2)cc1,37*,-1,0,3,3,5097
Cc1cc(Cl)ccc1OCC(=O)N1C(C)CCCC1C (stereo unspecified),12,-4,-7,-4,0,24242*
Cc1ccc(/C(=N/Nc2nc3ccccc3s2)C2=C(O)c3ccccc3C2=O)cc1,8,0,5,-12,1,7036
O=C(NCC1CCCO1)c1ccc2c(=O)n(Cc3ccco3)c(SCC(=O)N3CCCC3)nc2c1 (stereo unspecified),-1,0,10,5,1,5059
Cc1ccc(CCNC(=O)CCNS(=O)(=O)c2ccc3c(c2)oc(=O)n3C)cc1,-4,0,-4,-3,1,9981
CS(=O)(=O)c1ccc2nc(NC(=O)c3ccco3)sc2c1,46*,-1,-4,-8,-2,5945
Cc1ccc(-n2nc3c4c(cccc4c2=O)-c2ccccc2-3)cc1,33*,8,1,9,2,19852*
CCc1ccccc1NC(=S)N1CCCCCC1,-2,1,0,9,-1,5885
S=c1[nH]nc(-c2ccncc2)n1/N=C/C=C/c1ccco1,25,-1,0,-4,-2,2508
C[C@@H](NC(=O)[C@@H]1Cc2ccccc2CN1C(=O)OC(C)(C)C)C(=O)NCc1ccco1,2,-1,-4,7,5,4447
Cn1ncc2c(NNC(=O)C3CCCCC3)ncnc21,-1,-1,2,-2,-1,3744
CCOc1ccc(NC(=O)CCSc2nnc(C)s2)cc1,6,-1,2,-17,2,5060
O=C(/C=C/c1ccccc1[N+](=O)[O-])Nc1ccc(S(=O)(=O)Nc2ncccn2)cc1,20,0,2,12,1,5698
COCCN(Cc1ccc(C)cc1)C(=O)[C@H]1O[C@@H](n2cnc3c(N)ncnc32)[C@H](O)[C@@H]1O,.,0,-1,-1,-4,5526
SMILES,GDH-TPI counter,BoNT A protease,Anthrax LF prot,BoNT-F LC inh,FBA Mtb inh,Bead autofluor
Clc1cncc(Cl)c1N/N=C/c1ccncc1,36*,0,-1,-11,-1,2590
COc1ccccc1NC(=O)C(C)NS(=O)(=O)c1ccccc1 (stereo unspecified),-1,0,-1,-4,1,3385
Cn1nc(C(=O)Nc2ccc(S(=O)(=O)N3CCOCC3)cc2)c2ccccc2c1=O,1,0,0,2,1,4101
COc1ccc(N2CCN(C(=O)Cc3ccc(C)cc3)CC2)cc1,18,2,-9,15,4,3256
CCC(NC(=O)c1cccc(Cn2nc(C)c([N+](=O)[O-])c2C)c1)c1ccc(C(C)C)cc1 (stereo unspecified),6,1,-2,-1,1,22838*
CCC(C)(C)n1nnnc1C(c1cc2cc(C)cc(C)c2[nH]c1=O)N1CCCC1 (stereo unspecified),10,10,7,2,5,10428
COc1ccc(N2CCN(C(=O)CN=C3NS(=O)(=O)C(c4ccc(C)cc4)=C3C)CC2)cc1,15,-3,0,-1,-1,17288*
CC(C)(C)c1ccc(-c2nc(C=O)c3ccccn23)cc1,15,?,21,21,5,18863*
CCN(CC)CCNc1ncnc2c1sc1nc(N3CCOCC3)c3c(c12)CC(C)(C)SC3,34*,0,-4,-4,7,16070
Cn1nc(C(=O)Nc2nc3ccc(S(C)(=O)=O)cc3s2)ccc1=O,61*,0,2,-31,-6,3738
CN(C)c1ccc2nc3ccc(=[N+](C)C)cc-3sc2c1,2,32*,7,-25,-5,2168
Cc1ccc(C=NNC(=O)C(=O)Nc2ccc(Cl)c([N+](=O)[O-])c2)cc1,.,-1,1,-2,-1,5530
CC(C)c1nc2oc3c(NCC4CCCO4)ncnc3c2c2c1COC(C)(C)C2 (stereo unspecified),11,1,-4,-1,14,22704*
CCC(CC)C(=O)N1N=C(c2ccc(NS(C)(=O)=O)cc2)CC1c1ccc(C)cc1 (stereo unspecified),29,-1,-5,-13,+,5214
Cc1sc2ncnc(Sc3nnnn3-c3ccccc3)c2c1C,9,0,-3,0,27*,5280
CCN1C(=O)[C@H]2[C@@H](c3ccc(-c4cc(C(C)=O)cs4)cc3)N3CCC[C@@]3(C(=O)OC)[C@H]2C1=O,40*,0,0,-1,8,4221
COc1ccccc1C1=NOC(COc2ccc3c(C)cc(=O)oc3c2)C1 (stereo unspecified),4,0,?,44*,12,3715
CCCN1CCN(C(c2cc3cc(OCC)ccc3[nH]c2=O)c2nnnn2C2CCCCC2)CC1 (stereo unspecified),2,?,-2,5,21,22710*
Cc1c(CC(=O)N2C[C@H]3C[C@@H](C2)c2cccc(=O)n2C3)c(=O)oc2c(C)c(O)ccc12,11,1,2,4,+,5033
CC(C)C(OC(=O)c1nsc(Cl)c1Cl)C(=O)NCC1CCCO1 (stereo unspecified),-3,1,-2,5,-1,4887
Nc1c(C(=O)CSc2nc3ccccc3o2)c(=O)[nH]c(=O)n1C1CC1,8,-1,-9,-8,5,3000
Cn1ncc2c(N3CCN(c4ccc(Cl)c(Cl)c4)CC3)ncnc21,2,-1,-3,0,2,4188
CCOC(=O)CCCc1c[nH]c2ccccc12,0,5,-1,4,3,21767*
